# According to ChEMBL document CHEMBL3988442, “University of Dundee, Small-Polar-MMV Screening Library” (2021):
# About 950 (1.4%) of roughly 69,000 compounds showed an effect of 50% or more. The sample as a whole holds a higher share of strong results than the screen did.
# Test system: Mycobacterium tuberculosis
# Assay: Cornell M. t heat shock assay; note: in the data most compounds retested in dose-response had high values
# Type: functional, organism-based
# Design: dose or concentration left out as unconfirmed
row,SMILES,Percent Effect [%]
1,CCC(CO)N(Cc1ccccn1)C(=O)c1ccc(=O)[nH]c1 (configuration not stated),1.592
2,Cc1ccccc1Oc1ncccc1CNS(=O)(=O)N(C)C,-10.74
3,CC(OCC1CC1)C(=O)Nc1nccn1Cc1ccccc1 (configuration not stated),81.58
4,c1ccc(CO[C@H]2C[C@@H]3CN(Cc4cccnc4)C[C@@H]3C2)cc1,-10.82
5,CCCc1cc(NCCn2cccn2)n2nccc2n1,70.39
6,Cc1nc2c(c(NCc3cc4ccccc4s3)n1)CCNCC2,-9.753
7,CO[C@@H]1CCN(C(=O)c2ccsc2)[C@@H]2CN(CC3CC3)C[C@@H]21.O=C(O)C(F)(F)F,9.15
8,COc1cccc(CN2CC(O)CN(C(=O)C3CC3)CC2=O)c1OC (configuration not stated),31.08
9,Cc1ccccc1-n1cc(-c2ccnc(N3CCCC(O)C3)n2)cn1 (configuration not stated),0.7216
10,Oc1ccc([C@H]2Oc3cc(O)cc(O)c3C[C@@H]2O)cc1,-4.634
11,CC(C)Cc1cc(C(=O)NC(C)(C)CN2CCCCCC2)on1,72.52
12,O[C@@H]1CN(c2nc3ccccc3o2)CC[C@H]1c1ccc2c(c1)OCO2,-10.34
13,CC(CCc1ccco1)NC(=O)Nc1cc(C(F)(F)F)c[nH]c1=O (configuration not stated),102.3
14,O=c1[nH]c2ccccc2cc1CN(Cc1ccccn1)CC1CCCO1 (configuration not stated),51.43
15,CC(=O)N1CCCC(c2cccc(-n3ccnc3)n2)C1 (configuration not stated),-20.38
16,Cn1cc(N2CCC3(CCN(Cc4nccs4)C3)C2=O)cn1.O=C(O)C(F)(F)F (configuration not stated),-0.6336
17,c1ccc(CCN2CCCC2c2ccnc(Nc3cnccn3)n2)cc1 (configuration not stated),57.03
18,COc1c(C2CCCN2CC(=O)Nc2nccs2)c(C)nn1C (configuration not stated),8.304
19,O=C(O)C(F)(F)F.O=C(O)C(F)(F)F.O=c1ccc2c(n1Cc1cccnc1)CCN(Cc1ccoc1)CC2,-14.95
20,Cc1nccc(C2CCCCN2Cc2ccccc2)n1 (configuration not stated),-13.8
21,CN1CCCc2cc(-c3cncn3CCNC3CCS(=O)(=O)C3)ccc21.Cl (configuration not stated),-0.7285

row,SMILES,Percent Effect [%]
1,CCNC(=O)CCc1c(C)nc2cc(O)nn2c1C,0.7588
2,O=S(=O)(N1CCOCC1)N1CCCC(c2ccccn2)C1 (configuration not stated),-20.74
3,COc1ccc(CNc2c(C)nn(C(C)C)c2C)cc1OC.Cl,12.96
4,Cc1cc(C(=O)N2CCN(c3nc4c(F)cccc4s3)CC2)no1,70.89
5,Cn1cccc1CN1CCc2c(nc(-c3ccccn3)[nH]c2=O)C1,73.71
6,Cc1cnn(CC(C)NCc2ccc(OCc3nccn3C)cc2)c1 (configuration not stated),-7.408
7,Cc1oc(-c2nc(C#N)c(NC(C)(C)C)o2)cc1S(=O)(=O)N1CCCC1,1.248
8,COc1ccc(C2CCCN2S(=O)(=O)N(C)C)cc1 (configuration not stated),-0.3722
9,CCOCC1CN(C(=O)N(C)C)Cc2nnn(CC3CC3)c21 (configuration not stated),1.23
10,CN1CCOCC2(CCCN(C(=O)Cc3ccncc3)C2)C1.O=C(O)C(F)(F)F (configuration not stated),-28.6
11,CCC(C)Oc1ccc(CNCCNS(C)(=O)=O)cc1Cl (configuration not stated),14.23
12,CN(C)C(=O)[C@H]1C[C@@H]2CCN(C3CCOCC3)C[C@@H]2O1.O=C(O)C(F)(F)F,2.005
13,Cn1ccnc1-c1nc(N2CCCCC2)ncc1-c1ccccc1F,-0.09407
14,Cc1ccsc1C1CCCCCN1Cc1cn(C)nc1C (configuration not stated),17.22
15,CC(C)C[C@H](N)COc1cccc(F)c1Oc1cccc(Cl)c1,103.9
16,CC(=O)N1CCN(Cc2ccccn2)CC2(CC(=O)N(C)C2)C1.O=C(O)C(F)(F)F.O=C(O)C(F)(F)F (configuration not stated),-32.82
17,Cn1cc(C[C@H]2[C@H](O)CCN2CC2CCOCC2)cn1.O=C(O)C(F)(F)F,6.354
18,CCn1ccnc1CNCC(c1ccc(C)s1)N1CCOCC1 (configuration not stated),-18.67
19,CC(=O)Nc1nc(C(=O)N2CCCC(c3cc(C)[nH]n3)C2)cs1 (configuration not stated),-17.82
20,CCn1nc(C)c(CNC(=O)c2nnc3ccc(Cl)cc3n2)c1C,42.92
21,O=C1CN(Cc2nnc(-c3ccc(Br)cc3)o2)CCN1,1.317

row,SMILES,Percent Effect [%]
1,CCC(NC(=O)Nc1ccc(OC)c(C)c1)c1noc(C)n1 (configuration not stated),14
2,CN1CCCN(C(=O)c2ccnn2-c2ccc3ccccn23)CC1.O=C(O)C(F)(F)F,-45.73
3,CN(C)C(=O)COC[C@]12COC[C@H]1CN(C1CCCC1)C2.O=C(O)C(F)(F)F,33.3
4,CN(C)CCn1c2c(ccc1=O)CC(NCc1cnn(C)c1)CC2.O=C(O)C(F)(F)F.O=C(O)C(F)(F)F (configuration not stated),21.9
5,Cc1cccc(C2CCCN2Cc2nc(N)nc(N(C)C)n2)c1C (configuration not stated),47.4
6,CCN1CCC2(CCC(=O)N2Cc2cccc(C)n2)CC1.O=C(O)C(F)(F)F.O=C(O)C(F)(F)F,-30.9
7,Cc1ccc2c(c1)C(NCc1nccn1Cc1ccccc1)CCCO2 (configuration not stated),102
8,CCCC(O)CN1CC(C)(C)CN(C(=O)CCc2ccccc2)CC1=O (configuration not stated),10.24
9,Cc1c(Cl)cccc1S(=O)(=O)N1C[C@@H]2CC[C@H](C1)N(C)C2=O,-18.96
10,Cc1cccc(CN2CCC3(CC2)CN(c2cccnc2)C(=O)CO3)n1.O=C(O)C(F)(F)F.O=C(O)C(F)(F)F,-14.12
11,CC(=O)Nc1nc(C(=O)NCc2ccc(N3CCCCCC3)nc2)cs1,8.395
12,COCC1CC2(CCN(Cc3ccncc3)CC2)CN1C(C)C.O=C(O)C(F)(F)F.O=C(O)C(F)(F)F.O=C(O)C(F)(F)F (configuration not stated),-9.126
13,c1ccc(-c2nc(CNCCn3cccn3)cs2)cc1,37.88
14,COc1ccc(CNC(C)Cn2cccn2)cc1F (configuration not stated),-3.821
15,CCc1ncc(C(=O)N2CCCN(C3CCCC3)CC2)cn1,-5.155
16,CC(C)c1cc(NCC(O)c2ccccn2)n2nccc2n1 (configuration not stated),105.1
17,Cn1cc(-c2csc(N3CCSCC3)n2)cn1,7.511
18,Cl.N[C@@H](Cc1ccccc1)c1nnc(S(=O)(=O)Cc2ccc(Cl)cc2)o1,-31.2
19,O=C(Nc1cccc2c1CCCC2)C1CCCN1c1nccs1 (configuration not stated),50.83
20,CC(C)c1nn(C)cc1CNC1CCOc2ccccc21.Cl (configuration not stated),-5.42
